Broadly, the inhibition is the relative decrease from the control value, in per cent.

Where “and” joins values, the source holds several entries; their conditions need not be identical. Equal values may be shown once. Out of some 190,000 compounds screened, about 6,900 (3.6%) were called active. No stated cut-off is given here; in the data, active means inhibition above about 50%; inactive means the rest. What follows is part of a selection rich in actives, with near analogues and random picks from the rest. Some compounds were tested as several samples or in several runs, with calls that do not always agree.

Chain of Huntingtin (Homo sapiens) (P42858 whole entry, looked up, stated change not applied): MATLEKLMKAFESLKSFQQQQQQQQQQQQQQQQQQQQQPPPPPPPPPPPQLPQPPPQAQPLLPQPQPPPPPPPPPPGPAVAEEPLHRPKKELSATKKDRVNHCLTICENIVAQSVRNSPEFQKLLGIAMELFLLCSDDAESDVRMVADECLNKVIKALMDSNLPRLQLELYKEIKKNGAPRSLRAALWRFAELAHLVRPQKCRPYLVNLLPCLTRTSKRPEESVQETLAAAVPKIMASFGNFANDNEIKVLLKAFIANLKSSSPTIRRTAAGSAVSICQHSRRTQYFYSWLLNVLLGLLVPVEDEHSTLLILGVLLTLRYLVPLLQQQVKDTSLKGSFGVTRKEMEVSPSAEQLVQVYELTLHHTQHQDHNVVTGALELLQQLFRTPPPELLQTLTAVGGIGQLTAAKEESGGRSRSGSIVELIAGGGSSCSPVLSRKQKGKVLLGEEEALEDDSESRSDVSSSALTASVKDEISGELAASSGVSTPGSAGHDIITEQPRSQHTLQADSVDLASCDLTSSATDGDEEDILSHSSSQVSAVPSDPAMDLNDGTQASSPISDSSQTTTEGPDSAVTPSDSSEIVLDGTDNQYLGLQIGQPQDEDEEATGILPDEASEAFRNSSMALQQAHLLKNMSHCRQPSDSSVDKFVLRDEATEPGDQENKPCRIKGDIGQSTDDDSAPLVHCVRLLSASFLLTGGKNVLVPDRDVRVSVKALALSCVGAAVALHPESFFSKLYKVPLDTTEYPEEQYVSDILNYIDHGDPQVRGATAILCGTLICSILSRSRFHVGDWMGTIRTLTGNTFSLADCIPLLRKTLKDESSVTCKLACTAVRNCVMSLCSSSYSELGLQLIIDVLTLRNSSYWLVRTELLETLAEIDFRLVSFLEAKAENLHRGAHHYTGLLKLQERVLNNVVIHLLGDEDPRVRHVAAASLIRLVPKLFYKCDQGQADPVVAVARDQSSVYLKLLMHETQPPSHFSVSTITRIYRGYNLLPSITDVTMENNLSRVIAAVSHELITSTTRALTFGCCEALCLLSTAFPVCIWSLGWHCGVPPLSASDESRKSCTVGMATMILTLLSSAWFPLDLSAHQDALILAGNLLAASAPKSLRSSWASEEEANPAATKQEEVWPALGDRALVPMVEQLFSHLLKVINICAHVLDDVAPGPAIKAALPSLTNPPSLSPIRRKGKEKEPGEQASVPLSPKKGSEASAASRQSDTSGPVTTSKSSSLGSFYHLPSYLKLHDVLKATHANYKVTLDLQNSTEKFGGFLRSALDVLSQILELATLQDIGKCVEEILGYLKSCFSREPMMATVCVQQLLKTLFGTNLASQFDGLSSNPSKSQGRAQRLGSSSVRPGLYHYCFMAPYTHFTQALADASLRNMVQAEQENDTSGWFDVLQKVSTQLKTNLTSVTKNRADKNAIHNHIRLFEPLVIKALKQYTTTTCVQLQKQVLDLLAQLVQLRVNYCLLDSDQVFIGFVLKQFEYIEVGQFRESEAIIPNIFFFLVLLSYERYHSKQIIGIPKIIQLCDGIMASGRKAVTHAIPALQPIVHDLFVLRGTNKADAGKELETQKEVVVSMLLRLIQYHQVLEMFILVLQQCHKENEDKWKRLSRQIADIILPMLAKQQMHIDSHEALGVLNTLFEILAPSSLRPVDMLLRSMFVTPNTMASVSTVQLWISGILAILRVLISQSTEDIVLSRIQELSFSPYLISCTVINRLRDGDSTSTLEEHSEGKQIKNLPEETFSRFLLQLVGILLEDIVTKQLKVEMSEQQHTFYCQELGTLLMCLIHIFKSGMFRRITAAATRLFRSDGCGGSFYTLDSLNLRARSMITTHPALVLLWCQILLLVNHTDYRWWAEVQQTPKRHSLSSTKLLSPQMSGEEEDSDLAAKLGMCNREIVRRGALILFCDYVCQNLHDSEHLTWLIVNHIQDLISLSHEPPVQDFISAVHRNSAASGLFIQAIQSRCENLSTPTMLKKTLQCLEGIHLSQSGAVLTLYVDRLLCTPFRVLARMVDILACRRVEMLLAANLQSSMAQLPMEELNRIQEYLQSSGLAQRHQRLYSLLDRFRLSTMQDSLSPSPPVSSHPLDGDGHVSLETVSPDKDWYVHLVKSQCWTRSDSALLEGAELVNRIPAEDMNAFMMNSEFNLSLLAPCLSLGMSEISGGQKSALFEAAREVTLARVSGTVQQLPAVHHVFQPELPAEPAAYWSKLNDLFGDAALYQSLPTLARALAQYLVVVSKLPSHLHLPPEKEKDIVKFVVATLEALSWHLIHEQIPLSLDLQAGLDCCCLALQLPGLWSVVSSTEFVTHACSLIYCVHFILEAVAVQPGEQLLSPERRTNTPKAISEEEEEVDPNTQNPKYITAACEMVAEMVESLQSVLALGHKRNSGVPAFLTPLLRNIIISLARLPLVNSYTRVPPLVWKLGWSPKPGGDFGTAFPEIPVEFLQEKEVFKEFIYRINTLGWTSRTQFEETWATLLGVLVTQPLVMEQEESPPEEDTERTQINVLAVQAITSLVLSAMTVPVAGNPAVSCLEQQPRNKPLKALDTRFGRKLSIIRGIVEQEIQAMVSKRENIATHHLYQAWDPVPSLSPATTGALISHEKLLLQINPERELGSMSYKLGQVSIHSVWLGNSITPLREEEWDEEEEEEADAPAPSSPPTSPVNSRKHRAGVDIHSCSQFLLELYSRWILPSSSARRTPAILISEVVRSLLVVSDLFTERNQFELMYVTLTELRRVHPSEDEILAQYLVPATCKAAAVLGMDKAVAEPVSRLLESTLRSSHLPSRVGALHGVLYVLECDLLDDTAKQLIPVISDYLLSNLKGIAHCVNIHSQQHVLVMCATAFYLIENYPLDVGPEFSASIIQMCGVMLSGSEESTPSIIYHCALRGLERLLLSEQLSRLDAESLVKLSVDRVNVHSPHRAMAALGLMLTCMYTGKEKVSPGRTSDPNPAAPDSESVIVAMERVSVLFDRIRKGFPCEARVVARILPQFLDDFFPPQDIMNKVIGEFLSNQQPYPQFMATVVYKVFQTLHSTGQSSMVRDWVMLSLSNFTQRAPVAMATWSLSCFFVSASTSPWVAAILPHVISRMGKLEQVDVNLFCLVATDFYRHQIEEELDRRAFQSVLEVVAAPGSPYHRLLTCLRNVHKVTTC

This test has as its target Huntingtin (Homo sapiens) (UniProt P42858). Nature of the test: mutant huntingtin-calmodulin interaction inhibitors – biochemical, AlphaScreen, primary screen (AID 1671202).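 On inhibition: 0% = both proteins with DMSO and 100% = one protein alone.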 The settings on record: AlphaScreen His-mHTT/GST-CaM binding, luminescence; at 15 µM, stronger effect = higher value. In general terms: Bead proximity is the source of the signal in Alpha formats.
For `COc1ccc(Cl)cc1C(=O)N1CCn2c(C)nnc2C1`, the inhibition is -9.2% (inactive).
Consider `O=C(Nc1ccccc1-c1nc2ccccc2[nH]1)c1ccccc1Br`, for which the inhibition is 51% (active).
On to `O=C1OC(c2ccccc2)=C/C1=C/c1cccn1-c1cccc([N+](=O)[O-])c1`, for which the inhibition is 77% (active).
As for `CCOC1CCc2oc(-c3ccsc3)c(C#CC(C)(C)O)c21` (stereo not given), the inhibition was 11.3% (inactive).
On to `COc1ccc(Cl)cc1C(=O)N1CCN(c2ccc3nnc(-c4ccco4)n3n2)CC1`, for which the inhibition was 72% (active).
Consider `CNc1nccc(N2CCC(CC(=O)N3CCN(c4ccccc4)CC3)CC2)n1`, for which the inhibition is 13.2% (inactive).
With `CCc1ccc(S(=O)(=O)N=C2C=C(Nc3ccc(OC)cc3)C(=O)c3ccccc32)cc1`, the inhibition was 91% (active).
For `COCCCNC(=O)C1(C)CCC(=O)N1Cc1ccc(C)cc1` (stereo not given), the inhibition was 3.12% (inactive).
On to `CC(Oc1ccccc1)C(=O)Nc1nc(-c2ccccc2)cs1` (stereo not given), for which the inhibition is -30% (inactive).
As to `O=C(c1ccc2nc3ccc(Cl)cc3c(=O)n2c1)N1CCN(c2cccc(Cl)c2)CC1`, the inhibition was 6% (inactive).
For `COc1cccc(C(=O)NCC2Cc3cc(OC)ccc3O2)c1` (stereo not given), the inhibition is -0.8% (inactive).
With `CCOc1ccccc1N1CCN(CC2CC3C=CC2C3)CC1` (stereo not given), the inhibition was 3.9% (inactive).
For the compound `O=C1c2ccccc2C(=O)c2c(NC(=O)c3c(F)cccc3F)cccc21`, the inhibition is 1% (inactive).
Regarding `COCC(=O)N1CCCC(c2ccnc(-c3ccccc3)n2)C1` (stereo not given), the inhibition was -3.3% (inactive).
Take `O=C1CS/C(=C(\C(Cl)=C(Cl)Cl)[N+](=O)[O-])N1c1ccc(Cl)cc1`: the inhibition was 33% (inactive).
As to `COc1cc(C=O)cc(Br)c1OCc1ccccn1`, the inhibition was -0.1% (inactive).
The value for `CC1C(=O)N(Cc2cn(CC3CCCCC3)nn2)CCS(=O)(=O)N1Cc1ccc(-c2cccc(N(C)C)c2)cc1` (stereo not given) was 65.9% (active).
Consider `O=C(NC(n1cnc2c(Cl)ncnc21)C(Cl)(Cl)Cl)c1ccccc1` (stereo not given), for which the inhibition was -3% (inactive).
`O=C(NCc1ccco1)C1CN(S(=O)(=O)c2cccs2)CC12CCCCC2` (stereo not given): the inhibition is 2.15% (inactive).
Regarding `c1ccc2c(c1)CC1(CCCCC1)N=C2N1CCOCC1`, the inhibition is -5.33% (inactive).
The value for `O=C(O)c1ccc(Nc2nc(-c3cccs3)cs2)cc1` was 46.2% (inactive); that for `CCCCCCN1C[C@@H](O)[C@H](n2cc(COC(=O)c3ccccc3)nn2)C[C@@H]1c1ccc(Cl)cc1` was -4.7% (inactive); that for `CN(C)CCCN1C(=O)C(=O)C(=C(O)c2ccccc2)C1c1cccc(Br)c1` (stereo not given) was -1.6% (inactive).
Regarding `O[C@H]1CN(Cc2cccs2)[C@@H](c2ccc(Cl)cc2)C[C@@H]1n1cc(C2CC2)nn1`, the inhibition was 98.3% (active).
Regarding `Cc1ccc(-c2csc(NC(=O)c3ccc([N+](=O)[O-])cc3)n2)c(C)c1`, the inhibition is 10.4% (inactive).
For `COc1ccc(N2CCN(CC(O)COC3CC4CCC3(C)C4(C)C)CC2)cc1` (stereo not given) the value was 64.3% (active); for `Cc1cc2[nH]c(C(=O)Nc3ccccc3F)c(CN3CCOCC3)c2s1`, 23% (inactive).
With `CCOc1ccccc1C1CC(c2ccc(Cl)cc2)Nc2nc(N)nn21` (stereo not given), the inhibition was 54.2% (active).
For `O=C(NCc1cccnc1)c1cc(-c2ccccn2)nc2ccccc12` the value was 34% (inactive); for `O=C1OC(/C=C/c2cccc(Cl)c2Cl)=NC/1=C\c1coc2ccccc2c1=O`, 6% (inactive); for `N#CC1=C(N)Oc2ccc3ncccc3c2C1c1ccccc1F` (stereo not given), 49% (inactive).
For `CCCc1ccc(Oc2cn[nH]c2-c2ccc(OC)cc2O)cc1`, the inhibition is 51% (active).
For the compound `CCNc1cc(N2CCCC(CCC(=O)N3CCN(c4ccccn4)CC3)C2)ncn1` (stereo not given), the inhibition is 1.12% (inactive).
As for `CC(CC(=O)N1CCN(c2nc3ccccc3n(C)c2=O)CC1)c1ccccc1` (stereo not given), the inhibition is 3.2% (inactive).
For `O=C(NC1CC2CC1N(C(=O)c1cccc(C(F)(F)F)c1)C2)c1cccs1` (stereo not given) the value was 0.72% (inactive); for `COc1ccc(C(=O)Nc2cccc(NC(=O)c3ccc(Cl)cc3Cl)c2)cc1`, 4.1% (inactive).
The value for `Cn1cccc1/C=N/NC(=O)CCCCCCC(=O)N/N=C/c1cccn1C` was “inactive”; that for `CCCc1cc2c(=O)c(-c3ccc4c(c3)OCO4)c(CC)oc2cc1OC(=O)CC` was -12.9% (inactive).
With `CC1=Nc2c(ccc3cccnc23)C1(C)C`, the inhibition is 66.6% (active) and 14.1% (inactive).
In the case of `COCCN=C1Nc2ccccc2NC12CCCN(C(=O)Nc1cccc(OC)c1)C2` (stereo not given), the inhibition was 99.8% (active).
`CCCNC(=O)C1CCN(Cc2cn(C)c3ccc(Cl)cc23)CC1`: the inhibition was -7.24% (inactive).
For `CCCCN(C)Cc1c(O)ccc2c1OC(=Cc1cc(OC)c(OC)c(OC)c1)C2=O`, the inhibition is -3.1% (inactive).
In the case of `O=C(C1c2ccccc2Oc2ccccc21)N1CCN(c2ccc([N+](=O)[O-])cc2)CC1`, the inhibition is -2.2% (inactive).
Regarding `CC(=O)Nc1ccc(C(=O)N2CCN(c3cccc(Cl)c3)CC2)cc1`, the inhibition was 83.1% (active).
As to `O=C(CC1CCCCC1)N1CCC(COc2ccc(C(=O)N3CCCCC3)cc2)CC1`, the inhibition was -1.76% (inactive).
Regarding `COc1cc(SC#N)ccc1N=Cc1c(C)[nH]n(-c2ccc(Br)cc2)c1=O`, the inhibition is 2% (inactive).
In the case of `CCCc1cc(C2CCCN2Cc2cc(OC)c(OC)cc2OC)no1` (stereo not given), the inhibition is 37.6% (inactive).
With `O=C(Cc1ccccc1Cl)NCC1CCN(c2cc(-c3ccncc3)[nH]n2)CC1`, the inhibition was -5.18% (inactive).
In the case of `CN(CC(=O)N1N=C(c2cccs2)CC1c1ccccc1F)C(=O)C1CCCC1` (stereo not given), the inhibition was 23% (inactive).
Regarding `Cc1cc(C2CCCN2C(=O)c2cc(-c3ccccc3F)no2)no1` (stereo not given), the inhibition was -0.13% (inactive).
The value for `COc1cccc(N2C(=O)C3CCCN3C2c2ccc(F)cc2)c1` (stereo not given) was 5.08% (inactive); that for `C=CCN1C=C(c2ccc3ccccc3n2)C(C#N)c2ccccc21` (stereo not given) was 15% (inactive).
As for `CC(Cc1c[nH]c2ccccc12)NC(=O)c1ccncc1` (stereo not given), the inhibition is 2.9% (inactive) and 3% (inactive).
`CC1=C(C(=O)Nc2ccc(Br)cn2)C(c2cccnc2)C2=C(CCCC2=O)N1` (stereo not given): the inhibition is 1% (inactive).
For the compound `CC(=O)N(C)CC(=O)N1N=C(c2cccs2)CC1c1ccccc1Cl` (stereo not given), the inhibition is 1.2% (inactive).
For `COc1cc(C(CCN2CCN(c3ccccc3)CC2)c2c(OC)cc(OC)c3ccc(=O)oc23)cc(OC)c1OC` (stereo not given), the inhibition was 89.6% (active).
As to `COc1ccc(OC)c2[nH]c(=O)c(CCNC(=O)c3ccc(C)c(C)c3)cc12`, the inhibition was 28% (inactive).
For `O=[N+]([O-])c1ccc(C=Nc2cccc(Cl)c2)cc1` the value was 30% (inactive); for `CC1C(=O)N(Cc2cn(Cc3ccco3)nn2)CCS(=O)(=O)N1Cc1ccc(-c2cccc(CO)c2)cc1` (stereo not given), 30% (inactive); for `CCOc1ccc(-c2nnc(Nc3ccc(C(N)=O)cc3)c3ccccc23)cc1`, 6% (inactive).
On to `CCN(CC)C(=O)CC(c1ccc2c(c1)OCO2)c1c(OC)cc(OC)c2c(-c3ccccc3)cc(=O)oc12` (stereo not given), for which the inhibition was 74.9% (active).
On to `O=C(N1CCCC1)C12CC3CC(C1)CC(c1ccccc1)(C3)C2`, for which the inhibition was 2.5% (inactive).
As for `Oc1c(C(Nc2ccccn2)c2ccncc2)ccc2cccnc12` (stereo not given), the inhibition is 100% (active).
Take `Cc1ccc(NC(=O)CC2COc3ccc(Cl)cc3NC2=O)cc1Cl` (stereo not given): the inhibition was 92.5% (active).
Turning to `COc1ccc(-c2cc3nc4c(c(=O)n3[nH]2)CN(C(=O)c2ccccc2Cl)CC4)cc1`, the inhibition is 62.5% (active).
For `O=S(=O)(c1cccnc1)N1CCN(c2ccc(-c3cccs3)nn2)CC1`, the inhibition was -2.7% (inactive).
In the case of `O=C1NC(=O)/C(=C/c2ccc(-c3ccc([N+](=O)[O-])cc3)o2)S1`, the inhibition is 3% (inactive).
For `Cc1ccccc1COc1cccc(/C=C2\C(=O)NN(c3ccccc3)C2=O)c1` the value was 7% (inactive); for `COc1ccc(C2=N/C(=C/c3ccc4c(c3)OCO4)C(=O)O2)c(Br)c1`, 3% (inactive); for `O=C1C2C3C=CC(C4CC34)C2C(=O)N1CC1CCCO1` (stereo not given), 0.3% (inactive).
As to `CCNC(=O)c1csc(-c2cccc(OC)c2)n1`, the inhibition is -7.8% (inactive).
For `Cn1nc(COc2ccc(F)cc2)c2c1CCN(C(=O)Nc1ccc(F)cc1F)C2` the value was -2.73% (inactive); for `Cc1ccc(C(=O)COc2ccccc2Cl)cc1C`, -114% (inactive); for `N#C/C(=C\c1cn[nH]c1-c1cccs1)c1nc2ccccc2[nH]1`, 37% (inactive).
Take `COc1ccccc1C=C1Oc2cc(C)cc(O)c2C1=O`: the inhibition is -4.4% (inactive).
For the compound `COc1cc(C=C2C(=O)c3ccccc3C2=O)ccc1OCc1ccccc1`, the inhibition is 4% (inactive).
As for `CC(C)n1cnc2cc(CNC(=O)c3ccccn3)ccc21`, the inhibition was 14% (inactive).
On to `Cc1cccc(-n2nc3c(c2NC(=O)c2cccc(Cl)c2)CS(=O)(=O)C3)c1C`, for which the inhibition is 16% (inactive).
Regarding `COc1ccccc1C1=NN(C(=O)CN2CCCCC2)C(c2ccc(C)cc2)C1` (stereo not given), the inhibition was 8.3% (inactive).
For `O=C(OCc1cn([C@@H]2C[C@H](c3ccc(Cl)cc3)N(Cc3cccs3)C[C@H]2O)nn1)c1ccccc1`, the inhibition is 2.5% (inactive).
With `O=C(CSc1ncc(CO)n1Cc1ccccc1)Nc1ccc([N+](=O)[O-])cc1`, the inhibition was 20.9% (inactive).
For the compound `COc1ccc(CC(=O)Nc2ccc(S(=O)(=O)Nc3c(C)cc(C)cc3C)cc2)cc1`, the inhibition is 13% (inactive).
Take `N#CCOc1ccc2c(=O)c(-c3ccccc3)coc2c1`: the inhibition is -3% (inactive).
For `COc1ccc(-c2c(C(F)(F)F)oc3cc(O)ccc3c2=O)cc1`, the inhibition is 10% (inactive) and -0.6% (inactive).
The value for `Cc1ccc(N2CC(C(=O)N(C)C(C)C)CC2=O)cc1` (stereo not given) was -4.2% (inactive); that for `N#C/C(=C\c1ccc(F)cc1)c1nc(-c2cc3ccccc3oc2=O)cs1` was -8% (inactive); that for `O=C(Nc1ccc(F)cc1)c1cc(S(=O)(=O)NCc2ccc(F)cc2)ccc1F` was -3% (inactive).
`Nc1ncnc(N2CCN(c3ccccc3)CC2)c1[N+](=O)[O-]`: the inhibition is 7% (inactive).
Regarding `CCc1ccc(CNC(=O)C2CC(=O)N(c3ccc4c(c3)CCN4C(C)=O)C2)cc1` (stereo not given), the inhibition is -4.01% (inactive).
Consider `Cc1ccc2c(c1)C(c1ccc(F)cc1)N(C(=O)c1ccc(C)c(C)c1)CC(=O)N2` (stereo not given), for which the inhibition was 69% (active).
The value for `CCn1c(SCc2ccccc2F)nnc1-c1cccc([N+](=O)[O-])c1` was 13.8% (inactive).
In the case of `COc1ccc(C2CC(=O)C(C=Nc3cc(Cl)ccc3O)=C(O)C2)cc1` (stereo not given), the inhibition was 4% (inactive).
Consider `O=C(c1c(F)cccc1F)N1CCN(S(=O)(=O)C2CC2)CC1`, for which the inhibition was -10.4% (inactive).
For `O=C(NCCc1ccccc1)c1ccc(I)cc1` the value was -3% (inactive); for `O[C@H]1C[C@H](c2ccc(Cl)cc2)N(Cc2cccs2)C[C@@H]1n1cc(C2CC2)nn1`, 100% (active).

The values above are taken from PubChem BioAssay AID1671202 (University of Kansas High Throughput Screening Laboratory, 2021).
